About 83,000 compounds went through this panel and 20% of them were active in at least one assay; those are over-represented in the sample as a whole.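 The test compound was applied at a single concentration to cells in 96-well plates for 48 hours, and percent growth was recorded.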 A number with no mark means an inactive call. Active and inactive are the calls of the source. Rule for the calls: active = growth percent below 10; inactive = the rest.
Columns and labels:
Assay in all cases: NCI-60 one-dose screen, 48 h (100 = growth as untreated, 0 = no growth, -100 = all killed)
Conditions in all cases: 10 µM unless noted
[1] = tested on: SK-MEL-2 melanoma
[2] = tested on: EKVX NSCLC
[3] = tested on: SN12C renal
[4] = tested on: UO-31 renal
[5] = tested on: TK-10 renal
[6] = tested on: ACHN renal
[7] = tested on: CAKI-1 renal
[8] = tested on: A498 renal
[9] = tested on: CCRF-CEM leukemia
[10] = tested on: MOLT-4 leukemia

| Structure (SMILES) | growth [1] | growth [2] | growth [3] | growth [4] | growth [5] | growth [6] | growth [7] | growth [8] | growth [9] | growth [10] |
| --- | --- | --- | --- | --- | --- | --- | --- | --- | --- | --- |
| O=C1c2cc3c(cc2-c2c1c1cc(F)c(F)cc1c(=O)n2C[C@H](O)CO)OCO3 | -26% (active) | 14.7% | -12.6% (active) | -56.8% (active) | -27.6% (active) | -61.5% (active) | -4.95% (active) | -79.4% (active) | -10.9% (active) | -26% (active) |
| COC1=CC(=O)C(OC)=C(OC)C1=O | 99.3% | 98.6% | 101% | 104% | 115% | 111% | 95.4% | 88.2% | 31.9% | -7.34% (active) |
| C/C(Cc1ccc(Cl)cc1)=C(\c1ccc(OCCN2CCCCCC2)cc1)c1ccc(OC(=O)C2CCCCC2)cc1 | 81.6% | 81% | 67% | 40.9% | 84.1% | 87% | 80.8% | – | 55.3% | 25.6% |
| COc1cc(NCCCCN=C(N)NC(N)=NC(C)C)c2ncccc2c1 | 43.7% | 68% | 32.6% | 71.6% | 90.4% | 108% | 116% | – | 48.8% | 54.1% |
| O=C(CNC1C2CC3CC(C2)CC1C3)Sc1nnc2sc3ccccc3n12 (configuration not stated) | 108% | 93% | 101% | 78.3% | 127% | 100% | – | 107% | 86.1% | – |
| COc1ccc(-c2cn3c(ccc4ccccc43)n2)cc1 | 109% | 72.1% | 89.9% | 56.1% | 126% | 81.3% | 92.7% | – | 99.2% | 113% |
| O=C1C[C@H](Sc2nc(-c3ccc(F)cc3)cc(C(F)(F)F)n2)[C@H]2CO[C@@H]1O2 | 107% | 107% | 92.4% | 88.3% | 99.2% | 88.9% | 81.5% | – | 51.1% | 78.3% |
| COc1cccc(/C=C\C(=O)c2ccccc2)c1 | 105% | 90.7% | 70.1% | 60.2% | 102% | 75% | 66.6% | – | 25.2% | 28.8% |
| COc1ccc(CN2C(=O)/C(=C\c3cc(OC)c(OC)c(OC)c3)c3cc(OC)ccc32)cc1 | -13.4% (active) | 13.5% | 18% | 6.01% (active) | 11.2% | -60.5% (active) | -2.31% (active) | – | – | -24.7% (active) |
| Cc1ccc2c(c1)O/C(=C\c1cccc(OCC(=O)c3ccccc3)c1)C2=O | 70% | 95.5% | 107% | 78.4% | 133% | 103% | 85.1% | – | 129% | -34.3% (active) |
| CC(=O)OC1Oc2cc(C)c(C)cc2-c2oc(=O)c(-c3cc4ccc(N(C)C)cc4oc3=O)cc21 (configuration not stated) | 92.4% | 41.5% | 84.2% | 51.4% | 89.6% | 103% | 65.4% | – | 54.9% | -17.4% (active) |
| O=C(/C=C/c1cc2ccccc2[nH]c1=O)/C=C/c1cc2ccccc2[nH]c1=O | 54% | 47.3% | 23.8% | -83.8% (active) | -14.8% (active) | -11.2% (active) | 31.9% | – | 17.8% | 31.6% |
| Cc1nn(-c2ccccc2)c2nc(C)n(-c3ccc(Br)cc3)c(=O)c12 | 26.6% | 32.1% | 48.6% | 34.1% | 53.1% | 44.8% | – | -30.4% (active) | 13.6% | 19.8% |
| O=C(CN1CCN(c2cc3c(cc2F)c(=O)c(C(=O)O)cn3C2CC2)CC1)Nc1nc(-c2ccc(Cl)cc2)cs1 | 21.9% | 35.4% | 15.8% | 20.2% | 26.7% | 25.1% | – | 4.43% (active) | 23.8% | – |
| Cn1c(=O)c2c(ncn2CC[N+](C)(C)C)n(C)c1=O | 99.7% | 94.6% | 103% | 91.7% | 91.8% | 110% | – | 115% | 109% | 104% |
| CCN(CC)C12CCCCC1(C)C(C#N)(C#N)C(C#N)=C(N)O2 (configuration not stated) | 112% | 89.3% | 97.5% | 82.7% | 93.2% | 106% | 91.8% | 122% | – | 108% |
| NC(=S)N/N=C/c1ccc(OCc2ccccc2)cc1 | 54.2% | 74.8% | 70.6% | 22.8% | 60.2% | 67% | 68.2% | – | 39.1% | 32.1% |
| NS(=O)(=O)c1ccc(Nc2nc3n[nH]c(Nc4ccccc4)c3c(=O)[nH]2)cc1 | 101% | 107% | 103% | 74.9% | 106% | 109% | 88.7% | – | 105% | 89.2% |
| COc1ccc(/C=N\NC(=O)CN2CCN(c3cc4c(cc3F)c(=O)c(C(=O)N/N=C/c3ccc(OC)cc3)cn4C3CC3)CC2)cc1 | 103% | 71.7% | 79% | 57.6% | 100% | 89.7% | 95.1% | – | 81.5% | 60% |
| CN1CCN(Cc2ccc(NC(=O)c3[nH]ncc3Nc3ncnc4sccc34)cc2)CC1 | 7.08% (active) | 16.1% | 4.54% (active) | 14.8% | 16.3% | 1.08% (active) | 6.37% (active) | – | 8.16% (active) | – |
| COc1ccc(CCN2CC=Cn3c2nc2ccccc2c3=O)cc1 | 46.5% | 64.9% | 32.6% | 35.2% | 77.6% | 26.7% | – | -7.45% (active) | 18.7% | 19% |
| Cn1c(=O)c2[nH]c(C(O)C(O)C(O)C(O)CO)nc2n(C)c1=O (configuration not stated) | 104% | 103% | 107% | 91.8% | 103% | 106% | – | 106% | 105% | 103% |
| O=[N+]([O-])c1cccc(-c2nc3sccn3c2-c2ccnc(NCCNS(=O)(=O)c3ccc(C(F)(F)F)cc3)n2)c1 | 26.9% | 39.5% | 33% | 17.3% | 57.9% | 22.5% | 30.3% | – | 20.2% | 18.2% |
| NC(N)=Nc1ccc(S(=O)(=O)O)cc1 | 107% | 110% | 90.8% | 94.6% | 108% | 93% | – | 97.8% | 108% | 85.2% |
| CCC(=O)Oc1ccc(/C(=C(\C)c2ccccc2)c2ccc(OCCN(CC)CC)cc2)cc1 | 108% | 103% | 84.5% | 63.3% | 87.4% | 94.8% | – | 99.9% | 77.8% | 66.4% |
| Brc1cccc(-c2cc(-c3ccc4c(c3)OCCO4)[nH]n2)c1 | 35.8% [25 µM] | 20.3% [25 µM] | 33.7% [25 µM] | 35% [25 µM] | 59% [25 µM] | 41.4% [25 µM] | – | 7.77% [25 µM] (active) | 19.5% [25 µM] | 50.4% [25 µM] |
| COc1ccc(-c2cc(NC(=O)Nc3ccc(O)cc3)no2)cc1 | 102% | 77.2% | 74.8% | 41.9% | 96.9% | 55.4% | 31.2% | – | 31% | 19.2% |
| Clc1ccc(-c2nnc(COc3ccccc3Cl)o2)cc1 | 99.1% | 86.9% | 97.8% | 77.5% | 69.9% | 22.7% | – | 98.7% | 92% | – |
| CC[C@@H](C)OC(=O)c1nn(C(C)=O)c2ccccc12 | 107% | 101% | 102% | 92.9% | 105% | 108% | – | 99.2% | 103% | 123% |
| Cc1cc2cc3cc(C)c(N(C)C)cc3[n+](C)c2cc1N(C)C | -22% (active) | 52% | 10.7% | 62.1% | -17.4% (active) | 43.8% | – | 56.9% | 13% | 33.9% |
